Laboratory results reported in PMC12136788.
Whole data set: some 24,000 sequences, median “enrichment r” near 0.99, cut for the highest 2% near 3.7. The sample holds the highest values, similar sequences and a random draw of the others, so the mix is not that of the screen.

T1: UNK ZnF1-3 (human, UniProt Q9C0B0 31-174)
T1 sequence: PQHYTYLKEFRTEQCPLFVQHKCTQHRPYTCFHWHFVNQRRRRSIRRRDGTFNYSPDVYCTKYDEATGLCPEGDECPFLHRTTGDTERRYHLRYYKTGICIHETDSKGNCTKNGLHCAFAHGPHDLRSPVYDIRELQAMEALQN

B1: chr2:48034705:48034706:-_ENSG00000138081_ENST00000403359|hu_hu|FALSE|FALSE (ssRNA)
RNA: GGGAGUUCUACAGUCCGACGAUCCAUAGAAAGAACGUACAUACUGGGACAUGAGUACAGUUACAGCAAGUCUAGGUGUGCUAACAAAACAGGGCACAUUCAAGUACAGUAAGAUUUUGCUUGAAAUUAAAAACAAACUACAUGCAACAGAGGAUUGAGCAUCA
B2: chr2:39006174:39006175:+_ENSG00000152147_ENST00000409566|hu_mus|FALSE|FALSE (ssRNA)
RNA: GGGAGUUCUACAGUCCGACGAUCUACUCCUUCUCACAGGCUAUCACUCUCACUUCUUUAUAAACGUAAUCUUCCCAUUCUAAGGGGCUUUUCUUCAUCCAUUCGCUCAUGGUUACCAGUUGCCCAGAUUCUUUCUAGAUGACUCAACAGAGGAUUGAGCAUCA
B3: 8805033_8805153_1671_3pUTR_ENSMUSG00000021147_ENSMUST00000021572|mouse|control|control (ssRNA)
RNA: GGGAGUUCUACAGUCCGACGAUCAACUUGGAGCUAAGGAACAUCAGUGACUUAUUUUUCUUGUAACAGUGCAGGAAUAUUGAUGUUCCACCCAAUAGCUUGCCUAUCGAACCCACAGGUAAAUAGAUUGCAUAUGGGGUGGUCCAACAGAGGAUUGAGCAUCA
B4: chr2:46850943:46850944:+_ENSG00000119878_ENST00000238892|hu_hu|FALSE|FALSE (ssRNA)
RNA: GGGAGUUCUACAGUCCGACGAUCGUAGGCACAGCCCUGGCAGUAAUGAGAACCUGGUUGGUGCACAGAACUUUUACAAAUUCUACAAGUGGAGAACUUAUUCUUUCCAUAUGGAUCAAAUCUUGCUUUUUUUGAAGUCAAAGCCAACAGAGGAUUGAGCAUCA
B5: 72481967_72485090_997_CDS_ENSMUSG00000030516_ENSMUST00000102592|mouse|control|control (ssRNA)
RNA: GGGAGUUCUACAGUCCGACGAUCUGCUGCCAAACUAUCUUGUGAAAUUUCCUUUACAAAUAUAUGGCUGGCCAAUCGAAGACCAUAUUCUUCAUUUUUCCGAGACUUCACCAGUGUGACCUUGGUGGGCUUUGCGGGCUGACUCAACAGAGGAUUGAGCAUCA
B6: chr4:128986876:128986877:-_ENSMUSG00000057236_ENSMUST00000102598|mus_mus|motif|central (ssRNA)
RNA: GGGAGUUCUACAGUCCGACGAUCGAUGGUGAGACAGGUCAACCAAAAUGGAGAUGGCAUCAAACUAUAGUGGUCAAAGACGGACCCCUAAAAAAGCAACUUUUAUCAAGGAUUAAUUUAAUCUUAAAAACAAACACAAACUAGCAACAGAGGAUUGAGCAUCA
B7: chr18:46664354:46664355:-_ENSMUSG00000033319_ENSMUST00000036226|mus_hu|FALSE|FALSE (ssRNA)
RNA: GGGAGUUCUACAGUCCGACGAUCGGAAAAAACUGUAGUAGAAAUGGUUAGGACAAACAAUAAAGUAGAAACAGGGGGGAAACUUGAGAAGAGAAGAAAGAAGCAAGAAAAAAAGACUUUCAAUUGUAUAAAAUUCACAAACCACAACAGAGGAUUGAGCAUCA
B8: chr3:148802587:148802588:-_ENSG00000071794_ENST00000310053|hu_mus|hu_hu_hu_mus_False|18_58 (ssRNA)
RNA: GGGAGUUCUACAGUCCGACGAUCUCCAACAACUUGUCCUCUCAUAGUUCCAAAUAAAACCAAAUCUUGCUCUUCAUCACUAGUUAGGAAGUCAUCUGGAGGAAUAAUGUCUUGGAAUUCAAAACGUGGCAAGAAAGUUGAGUACAACAGAGGAUUGAGCAUCA
B9: chrX:71549400:71549401:+_ENSMUSG00000019087_ENSMUST00000019231|mus_hu|mus_mus_mus_hu_False|8_88 (ssRNA)
RNA: GGGAGUUCUACAGUCCGACGAUCGCAGUAGGAAGAGGGAAGCUCUUCAUCCACUGUCGCUGCAGGGUGGGAAAGCAACAACACGGACACCGUCCCACCCUCAACCCCCCCACUGGCACAGGGUCACAUCUGGGUCAUCAAAGACAACAGAGGAUUGAGCAUCA
B10: chr16:45711415:45711416:-_ENSMUSG00000022658_ENSMUST00000096057|mus_mus|FALSE|FALSE (ssRNA)
RNA: GGGAGUUCUACAGUCCGACGAUCAUUAGGAUACGUUCUGUGAGUCAAGGAGAGAAACUUUUUGGCAAAUAAAUAAAUAAAUAAUCAAACAAACCAAGACCUUAGGGCACAGGAGGUCAGAGAGGAAAGGGAGUCUUUGCAUAGCAACAGAGGAUUGAGCAUCA
B11: chr10:112362727:112362728:-_ENSMUSG00000074748_ENSMUST00000099276|mus_mus|FALSE|FALSE (ssRNA)
RNA: GGGAGUUCUACAGUCCGACGAUCGAUCCCAGCAUGCGAUAAUGCCAGGUAGUGGCCCCUGGGCAUGCGAUGGUGGGAACUAAUUUACUGAAGAAAAAAGCACAAACCACAGAAAAUGUAAAGAACCCCUUCCCCCUAUACACACAACAGAGGAUUGAGCAUCA
B12: chrX:71549400:71549401:+_ENSMUSG00000019087_ENSMUST00000019231|mus_hu|mus_mus_mus_hu_False|8_58 (ssRNA)
RNA: GGGAGUUCUACAGUCCGACGAUCGCAGUAGGAAGAGGGAAGCUCUUCAGUCCAGUGCGCUGCAGGGUGGGAAAGCACAACCUAGACCACCGUCCCACCCUCAACCCCCCCACUGGCACAGGGUCACAUCUGGGUCAUCAAAGACAACAGAGGAUUGAGCAUCA
B13: chr7:141438946:141438947:+_ENSG00000106028_ENST00000265304|hu_mus|hu_hu_hu_mus_True|8_98 (ssRNA)
RNA: GGGAGUUCUACAGUCCGACGAUCGACGAAAUACCUGACAGGUCUUCCUUCGAAACAUGGCUUCUGUUUUUCUUACAACCUAAUCUUUAGGCUUUUCCUAAAGGAAAGAAAGAAAAGAGAAAAAUGAGCAGGGGAUCAACUACACAACAGAGGAUUGAGCAUCA
B14: chr11:86070927:86070928:-_ENSMUSG00000018068_ENSMUST00000018212|mus_mus|FALSE|FALSE (ssRNA)
RNA: GGGAGUUCUACAGUCCGACGAUCUGGCACCAACAGUGCCGUCGACAGAGCGAGAAUCAGAAUGGGGACACUGCAAAAAAAAAAAAAAAAGUAAAAAGGAAAGGGAAAAAAAAGGGAGAAGCAACCAGGAGAGAGGGGAAAGCACAACAGAGGAUUGAGCAUCA
B15: chr4:88365945:88365946:-_ENSMUSG00000070923_ENSMUST00000094993|mus_mus|motif|central (ssRNA)
RNA: GGGAGUUCUACAGUCCGACGAUCACUUGUAUAGCCAUUUACUAAACAAUAUCAAGCCAAACCAAAAAAAAAAAAGGGUCGGAGUUACCUUUUUGUCUAUUAACUGUAGCAAUAAGGAGAAACAAUACAAGGGGAUGAACAAGACAACAGAGGAUUGAGCAUCA
B16: chr7:97110809:97110810:-_ENSMUSG00000030619_ENSMUST00000107234|mus_mus|FALSE|FALSE (ssRNA)
RNA: GGGAGUUCUACAGUCCGACGAUCACAAGACUUGGAAAGUAUCAAAUCGCCUAACCAUCGCACACAAUCAACAUAAUUCCUAUGUAUGUCUCUGGUAGAAAAGUCAGGAAAGUGGAUUUUCUGGGAAAUAAAUGGCCUGUUAGUCAACAGAGGAUUGAGCAUCA

These binders were tested against T1, UNK ZnF1-3 (assay: nsRBNS (natural sequence RNA bind-n-seq); RBNS binding buffer (assumed for nsRBNS): 25 mM Tris pH 7.5, 150 mM KCl, 3 mM MgCl2, 0.01% Triton X-100, 500 ug/ml BSA, 20 U/ml SUPERase-In, 4 C; UNK is unkempt and MSI1 is Musashi-1; names of the RNAs are library labels; protein concentration not given here; high values mean tight binding).

Binder | binding signal
B1 | 1.25 enrichment R
B2 | 0.786 enrichment R
B3 | 0.759 enrichment R
B4 | 0.978 enrichment R
B5 | 0.579 enrichment R
B6 | 4.74 enrichment R
B7 | 5.26 enrichment R
B8 | 1.29 enrichment R
B9 | 1.14 enrichment R
B10 | 3.91 enrichment R
B11 | 1.77 enrichment R
B12 | 1.31 enrichment R
B13 | 0.543 enrichment R
B14 | 8.95 enrichment R
B15 | 1.54 enrichment R
B16 | 1.38 enrichment R
